# In PubChem BioAssay (NCI):
# “And” between values parts separate entries of the source, which are not always exact repeats. Equal entries are not always repeated. Compounds without any hit were thinned out: in the full panel of roughly 79,000, 15% have a hit. Where a structure was tested more than once in an assay, its records may differ in their call. The source made the active and inactive calls. No stated cut-off is given here; in the data, active means growth inhibition above about 70%; inactive means the rest.
# Experiments:
# [1] = NCI Yeast Anticancer Drug Screen. Data for the rad50 strain (AID 155);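 further: 0% = growth of vehicle-only cultures of the same strain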; conditions: S. cerevisiae rad50 strain growth inhibition, stronger effect = higher value
# In short: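 Cells are treated with compound, grown, and their growth is then scored against vehicle-only cultures of the same repair-deficient yeast strain.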
# [2] = NCI Yeast Anticancer Drug Screen. Data for the mec2-1 strain (AID 157); conditions: S. cerevisiae mec2-1 strain, stronger effect = higher value
# In short: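 Cells of the genetically defined mec2-1 yeast strain are incubated with test compound. Inhibition of growth is calculated against vehicle-treated controls.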
# [3] = NCI Yeast Anticancer Drug Screen. Data for the sgs1 mgt1 strain (AID 161);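 further: 0% = growth of cultures given vehicle only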; conditions: S. cerevisiae sgs1 mgt1 strain, stronger effect = higher value
# In short: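 Test agents were incubated with a DNA-repair-mutant yeast strain. Growth was then read and compared against vehicle-treated controls.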
# [4] = NCI Yeast Anticancer Drug Screen. Data for the cln2 rad14 strain (AID 165);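 further: 0% = growth equal to vehicle treated cultures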; conditions: S. cerevisiae cln2 rad14 strain, stronger effect = higher value
# In short: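 The screen exposed genetically defined yeast (cln2 rad14) to test compounds and scored growth inhibition relative to vehicle-treated controls.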
# [5] = NCI Yeast Anticancer Drug Screen. Data for the bub3 strain (AID 167); conditions: S. cerevisiae bub3 mutant strain, stronger effect = higher value
# In short: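 Part of a panel of yeast mutants defective in DNA damage repair or cell cycle regulation. Each strain is grown with compound, and inhibition is calculated relative to solvent-treated cultures.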
# [6] = NCI Yeast Anticancer Drug Screen. Data for the mlh1 rad18 strain (AID 175); conditions: S. cerevisiae mlh1 rad18 strain growth inhibition, stronger effect = higher value
# In short: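 Compound-treated yeast growth, normalised to vehicle controls. Strain bears defined DNA repair mutations.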
# [7] = at 5.0 µM (retest, dose inferred, filed as 0.5)
# [8] = at 50.0 µM (retest, dose inferred, filed as 5.0)
Structure (SMILES),"growth inhibition [1, 7]","growth inhibition [1, 8]",growth inhibition ([1]; at 50.0 µM),"growth inhibition [2, 7]","growth inhibition [2, 8]",growth inhibition ([2]; at 50.0 µM),"growth inhibition [3, 7]","growth inhibition [3, 8]",growth inhibition ([3]; at 50.0 µM),"growth inhibition [4, 7]","growth inhibition [4, 8]",growth inhibition ([4]; at 50.0 µM),"growth inhibition [5, 7]","growth inhibition [5, 8]",growth inhibition ([5]; at 50.0 µM),"growth inhibition [6, 7]","growth inhibition [6, 8]",growth inhibition ([6]; at 50.0 µM)
CCCCCCCCCCCCCCCCCCOCC(O)CO (centres undefined),0% (inactive),-1% (inactive),45.5% (inactive),-2% (inactive),-1% (inactive),55.6% (inactive),-1% (inactive),-1% (inactive),62.6% (inactive),-1% (inactive),-7% (inactive),34.2% (inactive),2% (inactive),-1% (inactive),64.7% (inactive),-3% (inactive),-13% (inactive),57% (inactive)
O=NC1C(Cl)C2CC1C1C(Br)C(Br)CC21 (centres undefined),4% (inactive) and 3% (inactive),4% (inactive) and 46% (inactive),3.2% (inactive) and 55.5% (inactive) and 48.2% (inactive),23% (inactive) and 4% (inactive),2% (inactive) and 22% (inactive),1.4% (inactive) and 32.1% (inactive) and 34% (inactive),-3% (inactive) and -2% (inactive),2% (inactive) and 29% (inactive),19.9% (inactive) and 66.5% (inactive) and 56.3% (inactive),1% (inactive) and 0% (inactive),1% (inactive) and 16% (inactive),-26.6% (inactive) and 7.1% (inactive) and 6.65% (inactive),4% (inactive) and 0% (inactive),-7% (inactive) and 7% (inactive),-5.1% (inactive) and 11.2% (inactive) and 8.2% (inactive),6% (inactive) and 4% (inactive),31% (inactive) and 52% (inactive),30.6% (inactive) and 69.8% (inactive) and 59.1% (inactive)
c1ccc2c(c1)CC1=C(O2)c2ccccc2OC1,-2% (inactive),48% (inactive),37.5% (inactive),2% (inactive),78% (active),39.5% (inactive),5% (inactive),76% (active),42.7% (inactive),-3% (inactive),22% (inactive),46.1% (inactive),4% (inactive),80% (active),53% (inactive),6% (inactive),89% (active),92.1% (active)
Fc1ccc(/C=C2\COCC3=C2NC(=S)NC3c2ccc(F)cc2)cc1 (centres undefined),32% (inactive),98% (active),88.6% (active),28% (inactive),99% (active),93% (active),72% (active),99% (active),91.2% (active),59% (inactive),99% (active),90.5% (active),77% (active),100% (active),90.7% (active),26% (inactive),98% (active),90.7% (active)
CCCC(O)c1ccc(C)cc1 (centres undefined),11% (inactive) and 1% (inactive),20% (inactive) and 2% (inactive),12.8% (inactive) and -26.4% (inactive),4% (inactive) and 3% (inactive),21% (inactive) and -2% (inactive),33.5% (inactive) and -6.65% (inactive),5% (inactive) and 0% (inactive),33% (inactive) and -1% (inactive),0.4% (inactive) and 15.7% (inactive),5% (inactive) and -1% (inactive),10% (inactive) and 0% (inactive),-43.6% (inactive) and 18.9% (inactive),-2% (inactive) and -3% (inactive),98% (active) and -10% (inactive),-6.05% (inactive) and 14.9% (inactive),7% (inactive) and 5% (inactive),21% (inactive) and 7% (inactive),6.2% (inactive) and -10.3% (inactive)
CCC1=C(C)/C(=C/c2[nH]c(C)c(CC)c2C)N=C1C,-3% (inactive) and -5% (inactive),20% (inactive) and -58% (inactive),61.1% (inactive) and 33% (inactive),6% (inactive) and 0% (inactive),48% (inactive) and 53% (inactive),66.5% (inactive) and -2.85% (inactive),0% (inactive) and -2% (inactive),51% (inactive) and 32% (inactive),76.2% (active) and 78.1% (active),-12% (inactive) and -15% (inactive),31% (inactive) and 6% (inactive),18.6% (inactive) and -57.5% (inactive),26% (inactive) and 5% (inactive),45% (inactive) and 33% (inactive),31.2% (inactive) and 22.6% (inactive),-7% (inactive) and 4% (inactive),61% (inactive) and 48% (inactive),60.5% (inactive) and 21.7% (inactive)
C=C(C)C(=O)Oc1ccc(NC(=O)c2ccccc2)ccc1=O,5% (inactive) and -1% (inactive),96% (active) and 95% (active),92.5% (active) and 96.7% (active),2% (inactive) and 26% (inactive),96% (active),75.2% (active) and 83.6% (active),7% (inactive) and 19% (inactive),95% (active) and 98% (active),96% (active) and 94.3% (active),-1% (inactive) and 1% (inactive),92% (active),89.5% (active) and 83.8% (active),5% (inactive) and 0% (inactive),94% (active) and 93% (active),89.5% (active) and 93% (active),13% (inactive) and 6% (inactive),98% (active),96.8% (active) and 96.6% (active)
O=C(c1ccco1)N(C(=S)N1CCN(c2ccccn2)CC1)C1CCCCC1,5% (inactive),46% (inactive),73.3% (active),-7% (inactive),49% (inactive),86.7% (active),0% (inactive),76% (active),84.3% (active),30% (inactive),60% (inactive),71.8% (active),0% (inactive),40% (inactive),79% (active),-14% (inactive),80% (active),79.3% (active)
